Measurements taken from PubChem BioAssay.
Activity calls are given as the source filed them.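 Rule for the calls: active = compounds killing one labelled cell type while sparing the other, by normalised counts and ratio limits, not self-fluorescent; inactive = the rest.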

Experiment: differential killing of epithelial or mesenchymal cells, primary screen, imaging, PC-3E GFP, TEM4-18 mCherry, co-culture (AID 1345086);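 note: cells exposed to compound for 72 h before imaging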;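 for red/green cell ratio (normalised): normalised mesenchymal count divided by normalised epithelial count so high means epithelial killing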
Conditions: imaging cell counts, at 1 µM; for red/green cell ratio (normalised): actives lie on both sides, counts scaled to control wells, 1 = unselective
[1] = measured here: epithelial PC-3E GFP cell survival
[2] = measured here: mesenchymal TEM4-18 mCherry cell survival

| SMILES | red/green cell ratio (normalised) | normalised cell number [1] | normalised cell number [2] |
| --- | --- | --- | --- |
| COC(=O)NC1[C@@H](O)C(O)C(CO)O[C@H]1Sc1ccccc1 (stereo not given in full) | 0.91 (inactive) | 1.06 | 0.96 |
| C[C@H]1[C@H](C)CC[C@]2(C(=O)O)CC[C@]3(C)C(=CCC4[C@@]5(C)C[C@@H](O)[C@H](O)[C@@](C)(CO)C5CC[C@]43C)[C@H]12 (stereo not given in full) | 1.16 (inactive) | 0.97 | 1.13 |
| CC(=O)NCCc1ccc(O)c(-c2c(O)c(O)c3c(c2O)C(=O)c2c(cc(O)c(C(=O)O)c2C(=O)O)C3=O)c1 | 1.13 (inactive) | 0.95 | 1.07 |
| COC(=O)C1O[C@H](Sc2ccccc2)[C@@H](OC(=O)c2ccccc2)[C@@H](OC(=O)c2ccccc2)C1O (stereo not given in full) | 0.96 (inactive) | 1.05 | 1 |
| CCC[C@@H]1Cc2cc3c(-c4c(O)cc(O)c5c(O)c6c(cc45)C[C@@H](CCC)OC6=O)c(O)cc(O)c3c(O)c2C(=O)O1 | 0.85 (inactive) | 1.2 | 1.02 |
| Clc1ccc2ncc(Cl)nc2c1 | 1.15 (inactive) | 0.91 | 1.05 |
| NC(CSCSCC(N)C(=O)O)C(=O)O (stereo not given) | 1.19 (inactive) | 0.91 | 1.08 |
| COc1c(F)c(F)cc2c(=S)c(C(=O)O)cn(C3CC3)c12 | 0.91 (inactive) | 1.14 | 1.04 |
| CCCCCCCCCCCCCc1ccco1 | 1.13 (inactive) | 0.74 | 0.83 |
| CC1CC(=O)c2c(cc3c(-c4c(O)cc(O)c5c(O)c6c(cc45)OC(C)CC6=O)c(O)cc(O)c3c2O)O1 (stereo not given) | 0.92 (inactive) | 1.06 | 0.98 |
| O=C1N[C@@H]2[C@@H](Sc3ccccc3)OC(CO)C(O)[C@@H]2O1 (stereo not given in full) | 0.97 (inactive) | 1 | 0.97 |
| Nc1ccc(Oc2ccccc2)cc1 | 0.95 (inactive) | 0.99 | 0.94 |
| COc1cc(C(O)CO)oc1C=O (stereo not given) | 0.86 (inactive) | 1.08 | 0.93 |
| CC1=C(/C=C/C(C)=C/C=C/C(C)=C/C=C/C=C(C)/C=C/C=C(C)/C=C/C2=C(C)C(=O)C(O)CC2(C)C)C(C)(C)CC(O)C1=O (stereo not given) | 1.11 (inactive) | 0.97 | 1.08 |
| CC(CC(=O)N1C(=O)OC[C@H]1c1ccccc1)N1CCSC1=S (stereo not given in full) | 0.94 (inactive) | 1.15 | 1.08 |
| COc1cc2c(cc1OC)C1C(=O)c3c(O)cc4c(c3OC1CO2)C=CC(C)(C)O4 (stereo not given) | 0.7 (inactive) | 0.94 | 0.66 |
| O=c1c(-c2ccc(O)cc2)coc2c(C3O[C@H](CO)[C@@H](O)[C@H](O)[C@H]3O)c(O)ccc12 (stereo not given in full) | 1 (inactive) | 1.12 | 1.13 |
| CCN1CCN(c2c(F)cc3c(=O)c(C(=O)O)cn4c3c2OC[C@@H]4C)CC1 | 0.75 (inactive) | 1.34 | 1 |
| C[C@H]1[C@H](C)CC[C@]2(C(=O)O)CC[C@]3(C)C(=CCC4[C@@]5(C)C[C@@H](O)[C@H](O)[C@@](C)(CO)C5[C@H](O)C[C@]43C)[C@H]12 (stereo not given in full) | 1.27 (inactive) | 0.92 | 1.17 |
| CCCCC/C=C/C1=C(CO)[C@H](O)[C@H]2O[C@H]2[C@@H]1O | 1 (inactive) | 1.08 | 1.08 |

| SMILES | red/green cell ratio (normalised) | normalised cell number [1] | normalised cell number [2] |
| --- | --- | --- | --- |
| CC(C)CCCC(C)C1CCC2C3=CC[C@H]4C[C@@H](O)CC[C@]4(C)C3CC[C@@]21C (stereo not given in full) | 0.98 (inactive) | 1.1 | 1.08 |
| CC(C)[C@@H]1CC[C@]2(CO2)[C@@H]2C(=O)OCC(C(=O)O)=C[C@H]21 | 1.02 (inactive) | 1.02 | 1.05 |
| O=C(/C=C/c1ccccc1)O[C@H]1C[C@@H](O)[C@]2(O)C=CO[C@@H](O[C@@H]3O[C@H](CO)[C@@H](O)[C@H](O)[C@H]3O)C12 (stereo not given in full) | 1.09 (inactive) | 0.87 | 0.95 |
| CC1(C)C(C(=O)O)N2C(=O)C[C@H]2S1(=O)=O (stereo not given in full) | 0.69 (inactive) | 1.22 | 0.84 |
| O=C(O)CNc1ccc(Cl)cc1[N+](=O)[O-] | 1.05 (inactive) | 1.11 | 1.17 |
| CO[C@H]1/C=C/O[C@@]2(C)Oc3c(C)c(O)c4c(O)c(c(/C=N/N5CCN(C)CC5)c(O)c4c3C2=O)NC(=O)/C(C)=C\C=C\[C@H](C)[C@H](O)[C@@H](C)[C@@H](O)[C@@H](C)[C@H](CC(C)=O)[C@@H]1C | 0.98 (inactive) | 1.05 | 1.03 |
| O[C@@H]1[C@H](O)CO[C@H]1O | 0.77 (inactive) | 1.11 | 0.86 |
| COc1cc(/C=C/C(=O)O)cc(OC)c1 | 1.01 (inactive) | 0.91 | 0.93 |
| O=c1c(O)cc([C@H]2Oc3cc(O)cc(O)c3C[C@H]2O)cc2c([C@H]3Oc4cc(O)cc(O)c4C[C@@H]3O)cc(O)c(O)c12 | 0.92 (inactive) | 1.03 | 0.95 |
| Cc1ccc(S(=O)(=O)O[C@H]2CCOC2=O)cc1 | 0.92 (inactive) | 1.16 | 1.06 |
| O=Cc1ccccc1O[C@@H]1O[C@H](CO)[C@H](O)[C@@H](O)[C@H]1O | 0.97 (inactive) | 0.92 | 0.9 |
| COC(=O)C1O[C@H](OCc2ccccc2)[C@@H](OC(C)=O)[C@@H](OC(C)=O)C1OC(C)=O (stereo not given in full) | 0.86 (inactive) | 1.31 | 1.13 |
| Nc1nc(Cl)nc2c1ncn2C1O[C@H](CO)[C@@H](O)[C@@H]1F (stereo not given in full) | 1.78 (inactive) | 0.22 | 0.39 |
| Cc1c(O)c(O)cc2oc3cc(O)cc(O)c3c(=O)c12 | 1.06 (inactive) | 1.06 | 1.12 |
| CO[C@@]1(NC(=O)C2SC(=C(C(N)=O)C(=O)O)S2)C(=O)N2C(C(=O)O)=C(CSc3nnnn3C)CSC21 (stereo not given in full) | 0.96 (inactive) | 1.21 | 1.17 |
| CC(=O)C(C)(C)[C@H]1OC2CC[C@@]3(C)[C@@](O)(CC[C@H]4Cc5c([nH]c6ccccc56)[C@@]43C)C2=CC1=O (stereo not given in full) | 0.87 (inactive) | 1.15 | 1 |
| O=C(O)C(c1ccccc1)c1ccccc1 | 1.12 (inactive) | 1.01 | 1.13 |
| C[C@]12C=CC(=O)NC1CCC1C2CC[C@@]2(C)C1CC[C@@H]2C(=O)Nc1cc(C(F)(F)F)ccc1C(F)(F)F (stereo not given in full) | 0.83 (inactive) | 1.1 | 0.91 |
| CC1=CC2C(C(C)C)CCC(C)(O)C2CC1 (stereo not given) | 1.01 (inactive) | 1.1 | 1.11 |
| C/C=C/C1=CC(=O)[C@H](O)[C@H]1O | 1.04 (inactive) | 1.04 | 1.07 |

| SMILES | red/green cell ratio (normalised) | normalised cell number [1] | normalised cell number [2] |
| --- | --- | --- | --- |
| O=c1cc(-c2ccccc2)oc2cc(O[C@@H]3O[C@H](CO)[C@@H](O)[C@H](O)[C@H]3O)c(O)c(O)c12 | 0.89 (inactive) | 1.13 | 1 |
| COC(=O)CCC(=O)NC(=O)Cc1ccccc1 | 0.93 (inactive) | 1.16 | 1.08 |
| COC(=O)c1cn(C2CC2)c2c(OC)c(F)c(F)c(N)c2c1=O | 1.1 (inactive) | 0.97 | 1.07 |
| CC(=O)O[C@H]1CC[C@]2(C)C3CC[C@@]4(C)C(CC5O[C@@]6(CCC(C)CO6)[C@@H](C)C54)C3CC[C@@H]2C1 (stereo not given in full) | 1.09 (inactive) | 0.87 | 0.95 |
| COC1=C(O)C(=O)c2c(cc3oc(C(C)=O)c(O)c3c2O)C1=O | 1.19 (inactive) | 0.94 | 1.12 |
| COc1cc(OC)c2c(c1C)C(C)(O)COC2=O (stereo not given) | 0.9 (inactive) | 1.14 | 1.02 |
| COc1c(N2CC[C@@H](CN)C2)c(F)cc2c(=O)c(C(=O)O)cn(CCCCN3C(=O)c4ccccc4C3=O)c12 | 1 (inactive) | 1.09 | 1.09 |
| Cc1ccc(S[C@H]2OC(CO)C(O)[C@@H]3OC(=O)N[C@H]23)cc1 (stereo not given in full) | 0.98 (inactive) | 1.01 | 0.99 |
| NC(=O)C[C@H](NC(=O)OCc1ccccc1)C(=O)O | 1.25 (inactive) | 0.87 | 1.08 |
| COc1ccc2c(c1)CCC1C2CC[C@@]2(C)C1CC[C@@H]2O (stereo not given in full) | 0.78 (inactive) | 1.46 | 1.14 |
| C=C1OC(=O)c2c(OC)cc(OC)c(C)c2C1C (stereo not given) | 1 (inactive) | 0.98 | 0.98 |
| CCSC(SCC)[C@@H]1NC(=O)O[C@H]1[C@H](O)[C@H](O)CO | 1 (inactive) | 1.12 | 1.12 |
| COc1cc(C(=O)O)cc(C)c1C(=O)CC(C)O (stereo not given) | 0.9 (inactive) | 1.04 | 0.94 |
| Nc1ncnc2c1ncn2C1C[C@H](O)[C@@H](CO)O1 (stereo not given in full) | 0.92 (inactive) | 0.99 | 0.91 |
| COc1cc2c(cc1OC)Cc1cc(OC)c(OC)cc1Cc1cc(OC)c(OC)cc1C2 | 1.03 (inactive) | 1.01 | 1.04 |
| CC(=O)OCC(=O)[C@H]1CCC2C3CC=C4C[C@@H](O)CC[C@]4(C)C3CC[C@@]21C (stereo not given in full) | 0.94 (inactive) | 0.99 | 0.93 |
| CC(CC(=O)N1C(=O)OC[C@H]1c1ccccc1)N1C(=S)OC[C@@H]1c1ccccc1 (stereo not given in full) | 0.97 (inactive) | 1.02 | 0.99 |
| OC[C@H]1O[C@H](OCCCc2ccc(O)cc2)[C@H](O)[C@@H](O)[C@@H]1O | 1.19 (inactive) | 0.9 | 1.07 |
| CC(C)=CCCC(C)C1CC[C@@]2(C)C3=C(CC[C@]12C)C1(C)CC[C@H](O)C(C)(C)C1CC3 (stereo not given in full) | 1.05 (inactive) | 1.09 | 1.14 |
| NCC1O[C@@H](OC2C(N)C[C@@H](N)C(OC3OC(CO)[C@@H](O)C(N)[C@H]3O)[C@H]2O)C(O)CC1O (stereo not given in full) | 1.05 (inactive) | 1.04 | 1.09 |
